Laboratory results as given in paper PMC4336329 (PLoS ONE, 2015).
The whole screen tested about 310,000 compounds, of which about 14,000 (4.5%) showed an effect of 50% or more. Effects have a minus sign here. The sample holds strong results, similar compounds and a random draw of the others, so the mix is not that of the screen.

target: human ether-à-go-go-related gene (hERG) potassium channel (human, UniProt Q12809); experiment: primary screen, population patch clamp on CHO cells stably expressing hERG; higher = less effect of the substance
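Further: peak tail current of the secondary pulse compared with the same well before compound.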

Sequence of human ether-à-go-go-related gene (hERG) potassium channel (Q12809 whole entry, looked up): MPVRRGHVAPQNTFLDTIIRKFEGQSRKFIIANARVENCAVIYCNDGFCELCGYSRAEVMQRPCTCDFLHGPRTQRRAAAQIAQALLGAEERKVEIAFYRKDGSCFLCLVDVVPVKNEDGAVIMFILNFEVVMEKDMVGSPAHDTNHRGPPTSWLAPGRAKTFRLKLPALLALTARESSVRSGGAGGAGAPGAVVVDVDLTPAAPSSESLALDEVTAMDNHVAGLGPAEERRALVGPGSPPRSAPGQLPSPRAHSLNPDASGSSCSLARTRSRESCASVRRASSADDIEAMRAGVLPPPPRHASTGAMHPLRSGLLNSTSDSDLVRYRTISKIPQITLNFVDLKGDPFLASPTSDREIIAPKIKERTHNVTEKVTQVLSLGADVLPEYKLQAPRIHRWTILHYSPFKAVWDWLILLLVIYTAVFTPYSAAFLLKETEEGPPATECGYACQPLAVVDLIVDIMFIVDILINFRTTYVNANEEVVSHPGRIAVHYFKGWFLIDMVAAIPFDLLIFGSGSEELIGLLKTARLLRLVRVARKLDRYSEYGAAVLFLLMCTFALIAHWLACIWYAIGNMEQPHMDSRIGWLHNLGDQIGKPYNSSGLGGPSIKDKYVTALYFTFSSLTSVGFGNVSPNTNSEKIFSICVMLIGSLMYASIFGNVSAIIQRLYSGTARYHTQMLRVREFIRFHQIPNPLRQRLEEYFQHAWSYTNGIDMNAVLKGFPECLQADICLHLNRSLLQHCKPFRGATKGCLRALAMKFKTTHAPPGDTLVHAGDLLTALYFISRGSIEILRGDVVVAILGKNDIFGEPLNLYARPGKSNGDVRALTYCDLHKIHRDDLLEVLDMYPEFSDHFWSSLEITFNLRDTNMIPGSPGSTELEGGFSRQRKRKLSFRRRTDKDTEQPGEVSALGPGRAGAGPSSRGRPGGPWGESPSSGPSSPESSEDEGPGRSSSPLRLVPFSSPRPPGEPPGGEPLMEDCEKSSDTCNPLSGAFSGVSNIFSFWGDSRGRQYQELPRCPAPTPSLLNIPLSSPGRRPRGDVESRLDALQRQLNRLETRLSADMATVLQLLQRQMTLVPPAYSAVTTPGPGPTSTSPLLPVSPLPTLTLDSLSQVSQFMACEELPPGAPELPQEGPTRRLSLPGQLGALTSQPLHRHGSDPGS

In order of rising “hERG current change (%, negative = inhibition) at 10uM” value:
1. COC(=O)c1ccc(CSc2ccc3nnc(-c4ccccn4)n3n2)o1  -62.8%
2. COC(=O)c1ccc(CSc2ccc3nnc(-c4cccc(F)c4)n3n2)o1  -62%
3. CCOc1ccc2nc(N(Cc3ccccc3)C(=O)CCNC(C)=O)sc2c1  -61%
4. CC(=O)NCCC(=O)N(Cc1ccccc1)c1nc2c(C)cccc2s1  -57.4%
5. COC(=O)c1ccc(CSc2ccc3nnc(-c4ccccc4)n3n2)o1  -53.5%
6. COC(=O)c1ccc(CSc2ccc3nnc(-c4ccc(OC)cc4)n3n2)o1  -44.2%
7. CCN1CCCC1CNC(=O)c1ccc2c(c1)N(Cc1cccc(Cl)c1)C(=O)c1ccccc1S2(=O)=O (centres unmarked)  -39.7%
8. COC(=O)c1ccc(CSc2ccc3nnc(-c4ccc(F)cc4)n3n2)o1  -29.1%
9. CCOc1ccc(-c2nnc3ccc(SCc4ccc(C(=O)OC)o4)nn23)cc1  -24.4%
10. COC(=O)c1ccc(CSc2ccc3nnc(-c4ccc(OC)c(OC)c4)n3n2)o1  -15.1%
11. CC1CN(C2=NC(=O)/C(=C/c3ccncc3)S2)CC(C)O1 (centres unmarked)  -14.5%
12. Cc1cccc2sc(N(CCN3CCOCC3)C(=O)CCS(=O)(=O)c3ccccc3)nc12.Cl  -13.3%
13. COc1ccccc1-c1cc(C(=O)N2CCCC2)no1  -8.67%
14. COc1ccc2nc(N(Cc3ccccc3)C(=O)CCNC(C)=O)sc2c1  -8.54%
15. CCCC(=O)N(CCN1CCOCC1)c1nc2c(C)cccc2s1.Cl  -7.14%
16. CC(=NCCO)c1c(O)n(C2CCCCC2)c(=O)[nH]c1=O  -5.36%
17. COC(=O)c1ccc(NC(=S)Nc2cccc(C)n2)cc1  -0.48%
18. CC(NC(=O)c1cc(F)c(F)cc1Cl)c1ccncc1 (centres unmarked)  1.1%
19. CCOc1ccc2nc(N(CCN(C)C)C(=O)c3cc4ccccc4cc3OC)sc2c1.Cl  1.72%
20. CCOC(=O)c1ccc(NC(=O)c2nn(CC)cc2Br)cc1  5.3%
21. COc1ccccc1NS(=O)(=O)c1ccc(O)c(NC(=S)NCC2CCCO2)c1 (centres unmarked)  7%
22. O=C(COC(=O)c1c(F)cccc1Cl)NC(=O)Nc1ccc2c(c1)OCCO2  12.4%
23. Cc1ccc(S(=O)(=O)/N=C(/Nc2ccc(F)cc2F)c2ccccc2)cc1  12.9%
24. CCCc1ccc(C(C)NC(=S)NCc2ccc(F)cc2)cc1 (centres unmarked)  18.6%
25. CCN(CC)C(=O)C(=O)N/N=C/c1ccc(F)cc1  18.7%
26. CCOc1ccc(C(=O)OCC(=O)NC(C)C)cc1  22.3%
